Laboratory results as given in PubChem BioAssay (NCI).
“And” between values parts separate entries of the source, which are not always exact repeats. Equal entries are not always repeated. The panel holds about 79,000 compounds, 15% with a hit somewhere; the sample as a whole holds those more often. A number with no mark means an inactive call. The source made the active and inactive calls. Rule as the data show it: active = growth inhibition above about 70%; inactive = the rest.

Experiment: NCI Yeast Anticancer Drug Screen. Data for the mlh1 rad18 strain (AID 175)
Settings: S. cerevisiae mlh1 rad18 strain growth inhibition; at 50.0 µM; stronger effect = higher value
Summary of the method: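 Compound-treated yeast growth, normalised to vehicle controls. Strain bears defined DNA repair mutations.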
Work on `O=[As]c1ccc(C(=O)O)cc1` (configuration not stated) yielded a growth inhibition of 23.2%. For `CCCC[As](CCCC)SC1OC(COC(C)=O)C(OC(C)=O)C(OC(C)=O)C1OC(C)=O` (configuration not stated), the growth inhibition was 98.1% (active). For `O=C([O-])c1ccccc1Nc1ccccn1.O=C([O-])c1ccccc1Nc1ccccn1.[Ni+2]`, the growth inhibition was -9.85%. With `Nc1cc(N)c([N+](=O)[O-])cc1[N+](=O)[O-]` the growth inhibition was 11.3%. Compound `C(#CCN1CCCCCC1)CN1CCCCCC1` has a growth inhibition of -2.7%. `Cc1ccc(OP(=O)(Oc2ccc(C)c(C)c2)Oc2ccc(C)c(C)c2)cc1C` gave a growth inhibition of -17%. In the case of `CCCCC(CC)C(=O)O` (configuration not stated), the growth inhibition was -10.7% and 7%. For `Nc1ncnc2c1ncn2C1OC(CO)C2NP(=O)(N(CCCl)CCCl)OC21` (configuration not stated), the growth inhibition was -38% and -8.55%. In the case of `NCCN.NCCN.[Cl-].[O]=[Re]=[O]`, the growth inhibition was -0.6%. In the case of `Br[CH](Br)[Hg][c]1ccccc1`, the growth inhibition was 99.2% (active). In the case of `CCCCOC1OCN(C2CCCCC2)CC1(C)C` (configuration not stated), the growth inhibition was 41.8%. In the case of `O=C(NP(=O)(N1CC1)N1CC1)c1cc(I)ccc1I`, the growth inhibition was -14.3%. For `Cc1cc(N(C)CCCl)ccc1N=Nc1ccccc1C(=O)O`, the growth inhibition was 18.8%. For `CCCOC(=O)c1cncn1C(C)c1ccccc1` (configuration not stated), the growth inhibition was 31.4%. `CC[N+]1(CC)CC[N+](CC)(CC)CC1` gave a growth inhibition of 16.4%. For `NC(N)=N/N=C/C(=N\N=C(N)N)C(O)C(O)C(O)C(O)CO` (configuration not stated), the growth inhibition was -22.4% and 15.9%. With `N.O=S(=O)(O)O.[Al]` the growth inhibition was -2.4%.
